Source: PubChem
Hits are enriched below; roughly 4.2% of the tested compounds scored in any of these assays.
Tau filament bind: qHTS Assay for Tau Filament Binding; recombinant tau filaments, thioflavin S fluorescence, 15 h; filaments grown with octadecylsulfate alongside compound; Microtubule-associated protein tau (Homo sapiens), P10636; 2% of 71,000 active; Potency, µM (highest dose often 57.1 µM), for inactives: at the top dose activity change, negative = inhibition;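 note: potency is the fitted concentration of half-maximal effect; % is set by controls: 0 for no effect and ±100 for the full control effect; actives lower thioflavin S fluorescence by blocking filaments or displacing dye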
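Read-out: ThS fluorescence, 450 nm excitation/510 nm emission; lower signal marks blocked filament formation or displaced dye. Tau at 1 uM with 30 uM ODS, 10 uM ThS, 5 mM DTT, 100 mM NaCl, 10 mM HEPES pH 7.4; 15 h, 37 C.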
15-hLO inh: qHTS Assay for Inhibitors of 15-hLO (15-human lipoxygenase); 1.4% of 74,000 active; purified 15hLO-1, xylenol orange hydroperoxide absorbance; AID 887, 2007; Potency, µM (doses to about 57.1 µM), for inactives: top-dose activity change, negative = inhibition, most hits filed as inhibitors; note: potency is the fitted concentration of half-maximal effect; % is set by controls: 0 for no effect and ±100 for the full control effect; nearly all actives have a fitted effect of over 55% in size
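Readout: Fe(III)-xylenol orange absorbance, 573-to-405 nm ratio as reaction progress. Enzyme 40 nM purified human 15hLO-1, substrate 50 uM arachidonic acid, 6 min RT after 15 min compound preincubation; Hepes pH 7.5 buffer with Triton X-100.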
Hsp90 Hop PPI: qHTS Assay for Disrupters of an Hsp90 Co-Chaperone Interaction; Hsp90 C-terminal peptide / TPR2A (Hop) interaction, human; AlphaScreen TPR2A-His6 binding biotin-Hsp90 C-terminal peptide; AID 595, 2007; 0.44% of 71,000 active; Potency, µM (top dose mostly 57 µM), inactives show at the top dose activity change, negative = inhibition; active = well fitted curve in either direction with a large enough effect; inconclusive = small, poorly fitted or top-dose-only effect, or another doubt; note: potency is the fitted concentration of half-maximal effect; % is set by controls: 0 for no effect and ±100 for the full control effect
Pol III holo inh: qHTS Assay for Inhibitors of DNA Polymerase III Holoenzyme System; reconstituted DNA polymerase III holoenzyme replication, biochemical; Potency, µM (highest dose often 57.1 µM), inactives show at the highest dose activity change, negative = inhibition; 0.25% of 71,000 active; note: potency is the fitted concentration of half-maximal effect; % is set by controls: 0 for no effect and ±100 for the full control effect
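Reconstituted *E. coli* holoenzyme (0.35 nM Pol III, 1 nM beta, 154 nM SSB, 2 nM primase) was preincubated with compound for 15 min at RT. Synthesis on 1.4 nM ssM13Gori ran 35 min, then was stopped with PicoGreen/EDTA and read as dsDNA fluorescence.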
TsaE inh: qHTS Assay for Inhibitors of YjeE; 0.05% of 71,000 active; tRNA threonylcarbamoyladenosine biosynthesis protein TsaE (Escherichia coli (strain …; Potency, µM; purified YjeE enzyme, qHTS inhibition assay
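Fluorescence polarization of a BODIPY Texas Red–ADP probe (2 uM) bound to purified YjeE (10 uM) was read after 15 min room-temperature incubation with compounds. Loss of polarization marks inhibitors; ADP serves as titrated control.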
ERK AVP inh: qHTS Assay for Inhibitors of the ERK Signaling Pathway using a Homogeneous Screening Assay; HEK293-V1b, vasopressin-stimulated pERK AlphaScreen; Potency, µM (highest dose often 57.5 µM), without a hit: at the highest dose activity, negative = inhibition, actives largely listed as inhibitors; AID 995, 2007; 0.99% of 72,000 active; note: potency is the fitted concentration of half-maximal effect; % is set by controls: 0 for no effect and ±100 for the full control effect; nearly all actives have a fitted effect of over 55% in size
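HEK293 cells stably expressing V1b receptor, seeded overnight in 1% FBS, were treated with compounds for 30 min at 37C, then stimulated 5 min with 25 nM vasopressin; phospho-ERK read by AlphaScreen SureFire after lysis.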
Tau ThS bind: Tau ThS binding assay; shares compounds with Tau filament bind; recombinant tau filaments, Thioflavin S fluorescence displacement; Potency, µM; 40% of 60 active; AID 911, 2007; calls by dose curve
aSyn ThS bind: Alpha-synuclein ThS binding assay. shares compounds with Tau filament bind. recombinant alpha-synuclein fibrils, ThS fluorescence displacement. Potency, µM. 40% of 60 active; calls by dose curve
Abeta ThS displ: Beta amyloid ThS binding assay. shares compounds with Tau filament bind. Abeta1-42 fibrillization, thioflavin S fluorescence, overnight 37 C. Potency, µM. 50% of 60 active. AID 956, 2007; calls by dose curve
Target sequence (P05067 whole entry, looked up): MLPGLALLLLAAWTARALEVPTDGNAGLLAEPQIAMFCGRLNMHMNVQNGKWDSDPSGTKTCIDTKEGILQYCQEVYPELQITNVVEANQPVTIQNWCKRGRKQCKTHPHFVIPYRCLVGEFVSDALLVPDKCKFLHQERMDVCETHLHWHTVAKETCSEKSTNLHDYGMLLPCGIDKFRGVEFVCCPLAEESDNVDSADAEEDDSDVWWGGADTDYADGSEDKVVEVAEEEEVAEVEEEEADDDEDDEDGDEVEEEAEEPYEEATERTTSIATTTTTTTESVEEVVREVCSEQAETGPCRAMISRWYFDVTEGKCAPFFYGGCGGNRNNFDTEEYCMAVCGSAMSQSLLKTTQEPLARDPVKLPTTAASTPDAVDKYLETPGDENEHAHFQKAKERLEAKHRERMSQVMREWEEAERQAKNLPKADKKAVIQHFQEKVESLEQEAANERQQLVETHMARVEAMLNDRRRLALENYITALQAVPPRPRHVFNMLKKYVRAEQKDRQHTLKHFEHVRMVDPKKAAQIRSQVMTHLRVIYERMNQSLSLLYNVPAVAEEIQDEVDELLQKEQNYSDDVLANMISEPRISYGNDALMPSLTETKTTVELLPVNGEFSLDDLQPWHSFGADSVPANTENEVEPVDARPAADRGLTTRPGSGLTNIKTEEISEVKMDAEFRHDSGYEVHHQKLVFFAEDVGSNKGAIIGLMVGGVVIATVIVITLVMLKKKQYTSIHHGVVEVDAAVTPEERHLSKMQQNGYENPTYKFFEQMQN
An asterisk follows results filed as active; i = inactive; ? = inconclusive; / = not tested or not shown; [ ] = remark or other dose. Unless noted, calls come from the whole dose curve; as a rule, active = well fitted curve in the direction sought with a large enough effect; inconclusive = small, poorly fitted or top-dose-only effect, or another doubt; inactive = no such curve, though single readings can be large; an effect the other way counts as inactive or inconclusive.

SMILES	Tau filament bind	15-hLO inh	Hsp90 Hop PPI	Pol III holo inh	TsaE inh	ERK AVP inh	Tau ThS bind	aSyn ThS bind	Abeta ThS displ
O=C(CCc1ccc(S(=O)(=O)N2CCOCC2)cc1)Oc1ccccc1	-8%	-7%	?	5%	i	6%	/	/	/
c1cn2c(NC3CCCC3)c(-c3ccc(N4CCOCC4)cc3)nc2cn1	15%	-6%	7%	-7%	i	/	/	/	/
CN(C)c1ccc(C(=C2C=CC(=[N+](C)C)C=C2)c2ccc(N(C)C)cc2)cc1	0.13µM*	-3%	?	40µM*	5µM*	10µM*	0.18µM*	0.15µM*	0.15µM*
COc1cc(OC)cc(C(=O)NC2CCN(Cc3nnnn3Cc3cccs3)CC2)c1	-2%	8%	-3%	1%	i	-21%	/	/	/
CC1(C)CC(=O)C(C(=O)CCCCC(=O)C2C(=O)CC(C)(C)CC2=O)C(=O)C1	-36%	0%	-2%	1%	i	11%	i	i	i
O=C(OCc1ccc2c(c1)OCO2)c1ccc(S(=O)(=O)N2CCCCC2)cc1	77%	0%	-1%	-11%	i	2%	/	/	/
CCC(C(=O)NC1CCCC1)N(C(=O)Cn1nnc(-c2ccc(OC)c(OC)c2)n1)C1CCCCC1 (stereo not drawn)	-2%	-15%	-4%	-1%	i	-28%	/	/	/
CCN1CCN(c2nc3ccccc3nc2C(C#N)C(=O)OC2CCCCC2)CC1 (stereo not drawn)	0.79µM*	?	-7%	2%	i	-3%	2.8µM*	1.8µM*	1.4µM*
O=C(Cn1ncc2c(=O)oc3ccccc3c21)N1CCN(c2ccccn2)CC1	1%	19%	-5%	0%	i	15%	/	/	/
Nc1ccccc1SCC(=O)N1CCc2ccccc21	-1%	-6%	-1%	-2%	i	-17%	/	/	/
Brc1ccc(-c2nn3c(-c4ccncc4)nnc3s2)o1	12%	3%	-3%	-6%	i	-14%	/	/	/
CCC(C)Cn1c(C)nc2ccccc21 (stereo not drawn)	-13%	0%	-7%	-5%	i	-14%	/	/	/
Cc1cccn2c(=O)c3cc(C(=O)NCCN4CCOCC4)c(=N)n(CCc4ccccc4)c3nc12	0.5µM*	-4%	-27%	-28%	i	-15%	i	?	i
c1ccc(CNc2ncnc3ccc(-c4cccnc4)cc23)cc1	9%	16%	-6%	-1%	i	?	/	/	/
O=C(O)/C=C/C=C/c1ccccc1	/	0%	/	/	/	-6%	/	/	/
Cc1ccc(C2C3=C(CCCC3=O)Nc3[nH]c(=S)[nH]c(=O)c32)cc1 (stereo not drawn)	6%	20µM*	0%	11%	i	17%	/	/	/
Cc1ccccc1Cn1ccc(NC(=O)c2cnn3c(C(F)(F)F)cc(-c4ccco4)nc23)n1	2.5µM*	-11%	-9%	-10%	i	?	?	2.6µM*	6.7µM*
Cc1ccc2nc(-c3ccc(N=Nc4cc(S(=O)(=O)O)c5ccccc5c4O)cc3)sc2c1S(=O)(=O)O	/	/	/	/	/	/	2.1µM*	9.5µM*	?
Cc1nn(-c2ccccc2)c2c1C(c1ccccc1)C(C#N)=C(N)O2 (stereo not drawn)	/	-10%	/	/	/	/	/	/	/
